Assay outcomes as filed in PubChem BioAssay.
Nrf2 block = Nrf2 qHTS screen for inhibitors. A549 ARE-Fluc reporter, luciferase luminescence, 18-24 h. Potency, µM (series often up to 46 µM), usual class: inhibitors. hit rate 2.1% among 360,000; further: nearly all actives have a fitted effect of over 60% in size
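In this cell-based qHTS, ARE-driven firefly luciferase in A549 cells reports Nrf2 activity; the luminescent signal after BugLite lysis is the measured value, with a prior CellTiter-Fluor read for cell health.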
LDHA block = qHTS assay for inhibitors of human lactate dehydrogenase; L-lactate dehydrogenase A chain (Homo sapiens), P00338; activity change, % (values are at about 110 or 230 µM); hit rate 0.15% among 480,000; purified LDHA, NADH/diaphorase-resazurin fluorescence; stronger effect = lower value; in the data active means activity change below about -30%; inconclusive means mostly about -25% to -30%
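Enzyme activity of human lactate dehydrogenase 5 (2 nM; 0.06 mM NADH, 0.2 mM pyruvate, 5 min, RT) is measured via a resazurin/diaphorase fluorescence readout of residual NADH.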
Nrf2 ARE act = qHTS of Nrf2 Activators; AREc32 ARE-luciferase reporter (MCF7-derived line), luminescence, 24 h; Potency, µM (highest dose often 46.1 µM), most hits filed as activators; hit rate 0.31% among 410,000; further: nearly all actives have a fitted effect of over 65% in size
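AREc32_Fluc, 1000 cells/well, OPTI-MEM + 5% FBS, o/n 37 deg C 5% CO2; 23 nL cpd by pin tool, 24 hr; Steady-Glo 30 min RT, luminescence.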
ERG-DNA inh = qHTS for Small Molecule Inhibitors of the ERG Ets/DNA interaction; hit rate 0.028% among 370,000; Potency, µM (doses to about 76.9 µM), most hits filed as inhibitors; fluorescence polarization, His-ERG Ets domain / labelled DNA; AID 624246, 2012; active means well fitted inhibition curve with a large enough effect in the polarisation, with a control signal flat; inconclusive means small, poorly fitted or top-dose-only effect, or effect the other way, or a change in a side signal; inactive means no such curve, though single readings can be large or run the other way; the % refers to the polarisation;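 further: polarization taken with two DNA probes labelled with fluorescein and Texas red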
Target sequence (P11308 whole entry, looked up, the tested form may be a part): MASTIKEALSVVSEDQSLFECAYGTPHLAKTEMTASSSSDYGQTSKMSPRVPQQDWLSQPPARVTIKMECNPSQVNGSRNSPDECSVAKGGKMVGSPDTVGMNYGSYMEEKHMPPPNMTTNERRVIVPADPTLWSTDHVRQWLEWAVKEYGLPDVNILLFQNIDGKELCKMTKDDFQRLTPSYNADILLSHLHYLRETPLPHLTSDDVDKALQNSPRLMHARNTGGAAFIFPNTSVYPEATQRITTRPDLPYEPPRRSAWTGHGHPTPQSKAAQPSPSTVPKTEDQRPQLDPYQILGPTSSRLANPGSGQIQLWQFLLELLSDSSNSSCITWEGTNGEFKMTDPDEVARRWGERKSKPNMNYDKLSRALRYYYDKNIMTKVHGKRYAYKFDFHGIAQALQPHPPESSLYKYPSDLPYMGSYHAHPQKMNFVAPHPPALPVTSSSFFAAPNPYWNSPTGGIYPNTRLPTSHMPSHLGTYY
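His-tagged ERG Ets domain (1 uM in the protein solution; 300mM KCl, 50mM Tris-HCl, 1mM EDTA, 1mM DTT, pH 7.5) received compound, then a probe mix of 5 nM fluorescein-DNA and 100nM Texas-615-DNA. Fluorescence polarization was read for both dyes.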
ALOX12 inh = Primary qHTS assay for inhibitors of human arachidonate 12S-lipoxygenase (ALOX12): Round 2; purified 12hLO, xylenol orange hydroperoxide absorbance; hit rate 1.1% among 580,000; Potency, µM (highest dose often 108 µM), hits mostly inhibitors
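Hydroperoxide product was detected by ferrous iron/xylenol orange as the 573 to 405 nm absorbance ratio. Arachidonic acid at 40 uM (final) was turned over for 30 min at room temperature by 150 nM human 12hLO, pH 7.0 Hepes buffer, after 15 min compound preincubation.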
A549 tox = Nrf2 qHTS screen for inhibitors: counterscreen for cytotoxicity; Potency, µM (highest dose often 46 µM), most hits filed as inhibitors; A549 ARE-Fluc cells, CellTiter-Fluor viability, 18-24 h; hit rate 0.16% among 390,000
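A549 ARE-Fluc cells in 5% FBS OPTI-MEM, 5000 cells/well, rested 2 h then exposed to compounds in concentration-response for 18-24 h at 37 °C. Viability by CellTiter-Fluor fluorescence (Ex 405/Em 525) after 30 min; luciferase luminescence (BugLite, 15 min, RT) read afterwards.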
Of the large screens only hits and unclear results are named; the others gave an inactive call; ! = repeats disagree. Sampled rows, rich in hits. Any-hit rate of the full collection: about 2.7%. Unless noted, the call rests on the fitted dose curve; in most records, active means well fitted curve in the direction sought with a large enough effect; inconclusive means small, poorly fitted or top-dose-only effect, or another doubt; inactive means no such curve, though single readings can be large; an effect the other way counts as inactive or inconclusive.

Cn1c(SCC(=O)N2c3ccccc3Sc3ccc(Cl)cc32)nnc1-c1ccco1	Nrf2 block inconclusive, A549 tox inconclusive
CNC(=O)CCn1ncc2cc(OCc3ccccc3-c3ccc(OC)cc3)ccc21	none (no result: Nrf2 block, LDHA block, Nrf2 ARE act, ERG-DNA inh, A549 tox)
Cc1c(P(=O)(c2ccccc2)c2ccccc2)c2ccccc2n1C	ALOX12 inh 20µM (no result: ERG-DNA inh)
O=c1cc(-c2ccncc2)oc2c(-c3ccccc3Oc3ccccc3)nccc12	ALOX12 inh 32µM (no result: Nrf2 block, LDHA block, Nrf2 ARE act, ERG-DNA inh, A549 tox)
O=C1c2cc(O)c(O)cc2OC(c2ccc(O)c(O)c2)C1O (stereo not given)	ALOX12 inh inconclusive
Cc1ccc(NS(=O)(=O)c2ccc3c(c2)CCCC(=O)N3)cc1C	Nrf2 block inconclusive (no result: Nrf2 ARE act, ERG-DNA inh, ALOX12 inh)
CC(=O)OCC1=C[C@@H]2OC(=O)C3=CO[C@@H](O[C@@H]4O[C@H](CO)[C@@H](O)[C@H](O)[C@H]4O)[C@H]1[C@@H]32	none
O=C(Nc1ccc2[nH]c(=S)sc2c1)Nc1ccccc1F	Nrf2 block inconclusive, ALOX12 inh 14µM
Cc1ccc(S(=O)(=O)N=Nc2c(O)[nH]c3ccccc23)cc1C	LDHA block -36, ALOX12 inh inconclusive
Cc1cc(/C=C2\SC(=S)N(Cc3ccco3)C2=O)c(C)n1-c1cccnc1	ALOX12 inh inconclusive
Cc1cc(C)c(S(=O)(=O)Nc2ccc(Cl)cn2)cc1Br	ALOX12 inh inconclusive (no result: Nrf2 block, Nrf2 ARE act, ERG-DNA inh, A549 tox)
CN(C)CCNc1oc(-c2cccc(Cl)c2)nc1C#N	LDHA block -33!
O=C(c1cc(S(=O)(=O)N2CCN(c3ccccc3)CC2)ccc1Cl)N1CCCCCCC1	Nrf2 block 21µM
O=S(=O)(c1cc(C(F)(F)F)ccc1Cl)N1CCN(c2ncnc3ccccc23)CC1	Nrf2 block 18µM
Cc1nc(NC(=O)COc2ccc(Br)cc2)sc1C	none (no result: Nrf2 block, Nrf2 ARE act, ERG-DNA inh, A549 tox)
CCOc1cc(Br)c(CN2C(=O)NC3(CCCCCC3)C2=O)cc1OCC	Nrf2 block 21µM, A549 tox inconclusive
COc1ccc2cc(C(=O)Nc3ccc(N(C)C)c(C)c3)c(C)nc2c1	none (no result: Nrf2 block, Nrf2 ARE act, ERG-DNA inh, A549 tox)
Cc1ccc(-c2cc3c(=O)n(CCNC(=O)c4ccc[nH]c4=O)ccn3n2)cc1C	none (no result: Nrf2 block, LDHA block, Nrf2 ARE act, ERG-DNA inh, A549 tox)
O=C1/C(=C\c2ccc(O)cc2)SC(=S)N1c1cccnc1	none
C=CCn1c(SCC(=O)N2c3ccccc3Sc3ccccc32)nnc1-c1ccco1	ALOX12 inh 22µM
S=c1nc(-c2ccccc2)[nH]n1-c1ccccc1	ALOX12 inh inconclusive
COc1ccc(N2C(=O)CS(=O)C(c3ccccc3)C2=O)cc1 (stereo not given)	ALOX12 inh inconclusive
Cc1ccc2c(=O)cc(C(=O)Nc3sc4c(c3C#N)CCCC4)oc2c1C	none (no result: Nrf2 block, Nrf2 ARE act, ERG-DNA inh, A549 tox)
Cc1cnc(NC(=O)Cn2ccc3ccc(Br)cc32)s1	ALOX12 inh inconclusive (no result: Nrf2 block, Nrf2 ARE act, ERG-DNA inh, A549 tox)
CN(C)/C=C/C(=O)c1cnc(-c2ccccc2Cl)s1	Nrf2 block inconclusive, ALOX12 inh 8.9µM
COc1ccc(NC(=O)c2cc(-c3ccc[nH]3)n[nH]2)cc1OC	none (no result: Nrf2 block, LDHA block, Nrf2 ARE act, ERG-DNA inh, A549 tox)
COC1=C(Nc2ccc(O)cc2)C(=O)c2ccccc2C1=O	Nrf2 block 23µM, ALOX12 inh inconclusive, A549 tox inconclusive
O=C1c2ccccc2C(=O)c2c1ccc(O)c2O	ALOX12 inh 2.3µM!
O=C(CCNc1cccc(C(F)(F)F)c1)c1ccco1	Nrf2 ARE act 16µM
C(/C=C/c1ccccn1)=C\c1ccccc1	Nrf2 block inconclusive, Nrf2 ARE act 13µM
NNc1nc2c(F)cc(F)cc2s1	ALOX12 inh 40µM
Cc1nn2c(SCC(=O)c3cccs3)cc(C(C)(C)C)nc2c1-c1ccccc1	Nrf2 block 21µM, A549 tox inconclusive
O=C(/C=C/c1ccc([N+](=O)[O-])cc1)/C=C/c1ccco1	ALOX12 inh 18µM (no result: Nrf2 block, LDHA block, Nrf2 ARE act, ERG-DNA inh, A549 tox)
COc1ccc(S(=O)(=O)NCc2ccc3c(c2)cc(C)n3C)cc1	ERG-DNA inh 35µM
O=C(Cn1nc(Br)nc1Br)c1ccc(Cl)cc1	ALOX12 inh inconclusive (no result: Nrf2 block, Nrf2 ARE act, ERG-DNA inh, A549 tox)
COc1ccc(F)cc1C1=NN(C(=O)C(C)C)C(c2ccc3nccnc3c2)C1 (stereo not given)	none (no result: Nrf2 block, Nrf2 ARE act, ERG-DNA inh, A549 tox)
CC(C)c1ccc2[nH]c(O)c(N=NC(=O)c3cccc(S(=O)(=O)N4CCCCC4)c3)c2c1	Nrf2 block 18µM, A549 tox inconclusive
CNC(=O)CCn1ncc2cc(OC3CCc4cccc(-c5ccc(O)c(F)c5)c43)ccc21 (stereo not given)	ALOX12 inh 50µM (no result: Nrf2 block, LDHA block, Nrf2 ARE act, ERG-DNA inh, A549 tox)
O=C(N/N=C/C=C/c1ccco1)c1ccccc1Cl	Nrf2 ARE act 11µM, ALOX12 inh inconclusive
O=C1CC(N2CCN(S(=O)(=O)c3ccccc3F)CC2)C(=O)N1c1ccccc1F (stereo not given)	LDHA block -35, ALOX12 inh inconclusive
CC(C)=CCc1c(O)cc2c(c1O)C(=O)CC(c1ccccc1)O2 (stereo not given)	none
CC(C)Cn1c(C(C)C)nc([N+](=O)[O-])c1Sc1ccc(Cl)cn1	Nrf2 ARE act inconclusive, ALOX12 inh inconclusive
Cn1ccnc1CN1CCN(CC2(O)CNCCOC2)CC1 (stereo not given)	none (no result: Nrf2 block, LDHA block, Nrf2 ARE act, ERG-DNA inh, A549 tox)
COc1ccc(-c2cc(-c3ccccc3)nc(NC(=O)CN3CCCCCC3)n2)cc1	ALOX12 inh inconclusive (no result: Nrf2 block, Nrf2 ARE act, ERG-DNA inh, A549 tox)
Cc1ccccc1C1N=C(Nc2nc3ccccc3o2)NC2=C1C(=O)CC(C)(C)C2 (stereo not given)	none (no result: Nrf2 block, Nrf2 ARE act, ERG-DNA inh, A549 tox)
O=C(Nc1ccc(Cn2cccn2)cc1)c1ccc(COc2ccc(Br)cc2)cc1	none
CCN(CC)CCNC(=O)c1sc2ncccc2c1-n1c(C)ccc1C	ALOX12 inh inconclusive (no result: Nrf2 block, Nrf2 ARE act, ERG-DNA inh, A549 tox)
CN(CC(=O)Nc1cccc(F)c1)C(=O)c1cc(-c2ccco2)nc2ccccc12	ALOX12 inh 40µM
COc1cccc(C(=O)/C(C#N)=C\c2ccccc2C(F)(F)F)c1	ALOX12 inh 40µM (no result: Nrf2 block, Nrf2 ARE act, ERG-DNA inh, A549 tox)
